{"source": "PubChem BioAssay (Tox21)", "note": "Inconclusive results are not listed. A number with no mark means an inactive call. The source made the active and inactive calls. Calls come from the whole dose curve; as a rule, active = well fitted cell-killing curve with a large enough effect in the repeat runs; inconclusive = weak or mixed curves; inactive = no such curve, though single readings can be large or run the other way. Residues, ends and D or L forms follow the SMILES beside them. % is set by controls: 0 for no effect and ±100 for the full control effect.", "data": [{"assay": "qHTS assay to identify small molecule antagonists of the peroxisome proliferator-activated receptor delta (PPARd) signaling pathway - cell viability counter screen (AID 743213); note: nearly all actives have a fitted effect of over 50% in size", "conditions": "PPARd-bla HEK293H viability, CellTiter-Glo luminescence, 17 h; series mostly up to 62 µM; viability change, negative = cytotoxic: at the top concentration", "excerpt": "U.S. Tox21 Program National Center for Advancing Translational Sciences [NCATS] NIH Chemical Genomics Center [NCGC] U.S. Environmental Protection Agency [EPA] National Institutes of Environmental Health Sciences [NIEHS] National Toxicology Program [NTP] U.S. Food and Drug Administration [FDA] Tox21 Assay Overview: The peroxisome proliferator-activated receptors (PPARs) are lipid-activated transcription factors of the nuclear receptor superfamily with three distinct subtypes namely PPAR alpha, PPAR delta (PPARd) and PPAR gamma. All these subtypes heterodimerizes with Retinoid X receptor (RXR) and have different physiological functions. […] To identify the compounds that inhibit PPAR-delta signaling, GeneBLAzer PPAR delta UAS-bla HEK293H cell line (Invitrogen, Carlsbad, CA, USA) containing a beta-lactamase reporter gene under the control of an Upstream Activator Sequence (UAS) was used to screen the Tox21 compound library. The cytotoxicity of the Tox21 compound library against the PPARd-bla cell line was tested in parallel by measuring the cell viability using CellTiter-Glo assay (Promega, Madison, WI) in the same wells.\nTox21 Assay Protocol Summary: PPARd-bla cells were dispensed at 3000 cells/5uL/well in 1536-well black wall/clear bottom plates using a Multidrop Combi (Thermo Fisher Scientific, Waltham, MA) dispenser. After the assay plates were incubated at 37 C and 5% CO2 for 5 h, 23 nL of compounds dissolved in DMSO, positive controls or DMSO only was transferred to the assay plate by a Pintool station (Kalypsys, San Diego, CA), followed by addition of 1ul L165041 (300 nM, final concentration in the wells). The assay plates were incubated at 37 C for 17 h, and then 1 uL of LiveBLAzerTM B/G FRET substrate was added using a Bioraptr Flying Reagent Dispenser (FRD) workstation (Beckman Coulter, Indianapolis, IN, USA). The assay plates were incubated at room temperature for 2 h and fluorescence intensity was measured by an Envision plate reader (PerkinElmer, Shelton, CT). For cell viability readout that measures cytotoxicity, 3 ul/well of CellTiter-Glo reagent was added into the assay plates using a Bioraptr FRD. After 30 min incubation at room temperature, the luminescence intensity in the plates was measured using a ViewLux plate reader (PerkinElmer).", "units": {"viability change, negative = cytotoxic": "%"}, "values": [{"smiles": "Cc1ccc(S(=O)(=O)NC(=O)NN2CCCCCC2)cc1", "outcome": "inactive"}, {"smiles": "COC(=O)[C@H](Cc1ccccc1)NC(=O)[C@@H](N)CC(=O)O", "note": "(H-Asp-Phe-OMe)", "outcome": "inactive"}, {"smiles": "C/C=C/c1ccc(OC)cc1", "outcome": "inactive"}, {"smiles": "NC(=O)c1ccccc1O", "outcome": "inactive"}, {"smiles": "Cc1cn([C@H]2C[C@H](N=[N+]=[N-])[C@@H](CO)O2)c(=O)[nH]c1=O", "outcome": "inactive"}, {"smiles": "OC(Cn1cncn1)(Cn1cncn1)c1ccc(F)cc1F", "outcome": "inactive"}, {"smiles": "C[C@]12C=CC(=O)C=C1CC[C@@H]1[C@@H]2[C@@H](O)C[C@@]2(C)[C@H]1CC[C@]2(O)C(=O)CO", "outcome": "inactive"}, {"smiles": "OCCc1ccccc1", "outcome": "inactive"}, {"smiles": "NS(=O)(=O)c1cc(C(=O)O)c(NCc2ccco2)cc1Cl", "outcome": "inactive"}, {"smiles": "O=c1cc[nH]c(=S)[nH]1", "outcome": "inactive"}, {"smiles": "CC(O)C(=O)O", "note": "(stereo not given)", "outcome": "inactive"}, {"smiles": "c1ccc2[nH]ccc2c1", "outcome": "inactive"}, {"smiles": "CCCCOC(=O)CC(CC(=O)OCCCC)(OC(C)=O)C(=O)OCCCC", "outcome": "inactive"}, {"smiles": "NC(=O)NC1NC(=O)NC1=O", "note": "(stereo not given)", "outcome": "inactive"}, {"smiles": "CCCNC(=O)NS(=O)(=O)c1ccc(Cl)cc1", "outcome": "inactive"}, {"smiles": "Cn1cc[nH]c1=S", "outcome": "inactive"}, {"smiles": "Nc1ccc(C(=O)O)cc1", "outcome": "inactive"}, {"smiles": "Cn1c(=O)c2[nH]cnc2n(C)c1=O", "outcome": "inactive"}, {"smiles": "NC(=O)c1cnccn1", "outcome": "inactive"}, {"smiles": "O=C(O)CCC(=O)O", "outcome": "inactive"}, {"smiles": "O=C(O)C(=O)O", "outcome": "inactive"}, {"smiles": "CC(C)(Oc1ccc(C2CC2(Cl)Cl)cc1)C(=O)O", "note": "(stereo not given)", "outcome": "inactive"}, {"smiles": "CC1(C)[C@@H]2CC[C@@]1(C)C(=O)C2", "outcome": "inactive"}, {"smiles": "COc1c2occc2cc2ccc(=O)oc12", "outcome": "inactive"}, {"smiles": "O=C1CN(/N=C/c2ccc([N+](=O)[O-])o2)C(=O)N1", "outcome": "inactive"}, {"smiles": "O=S(=O)(O)NC1CCCCC1", "outcome": "inactive"}, {"smiles": "NC(N)=O", "outcome": "inactive"}, {"smiles": "O=C(O)CCCCC(=O)O", "outcome": "inactive"}, {"smiles": "O=C(O)c1cccnc1", "outcome": "inactive"}, {"smiles": "Cc1ccccc1C(OCCN(C)C)c1ccccc1", "note": "(stereo not given)", "viability change, negative = cytotoxic": -16.8}, {"smiles": "O=C(C1CCCCC1)N1CC(=O)N2CCc3ccccc3C2C1", "note": "(stereo not given)", "outcome": "inactive"}, {"smiles": "NC(N)=NC(=O)c1nc(Cl)c(N)nc1N", "outcome": "inactive"}, {"smiles": "Nc1ccc(S(=O)(=O)c2ccc(N)cc2)cc1", "outcome": "inactive"}, {"smiles": "NNC(=O)c1ccncc1", "outcome": "inactive"}, {"smiles": "Nc1ccc(S(=O)(=O)Nc2nccs2)cc1", "outcome": "inactive"}, {"smiles": "Cc1noc(NS(=O)(=O)c2ccc(N)cc2)c1C", "outcome": "inactive"}, {"smiles": "O=C(O)CS", "outcome": "inactive"}, {"smiles": "CCCC(O)C(CC)CO", "note": "(stereo not given)", "outcome": "inactive"}, {"smiles": "Nc1ccn([C@H]2CC[C@@H](CO)O2)c(=O)n1", "outcome": "inactive"}, {"smiles": "CCCCC1C(=O)N(c2ccccc2)N(c2ccccc2)C1=O", "outcome": "inactive"}]}]}
